# Measurements from the supplement of paper PMC6555819.
# Tests used:
# Assay in all cases: PBM binding z-score (relative to random genomic background probes); higher = stronger binding; sequences stand for … in GC…GCGATTGACAGCGTAGAATGAAGG
# [1] = system: PPARg:RXRa DBDmut IVT, anti-RXR (DBD mutation: RXRa K156A/R161A, NR concentration 270 nM, RXRa partner concentration 90 nM)
# Outline: (§1)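 Binding z-scores take random background probes as their reference. They come from custom Agilent 4×180K protein-binding microarrays incubated 1 h with ligand-free nuclear receptor dimers, with antibodies against each partner (one per run) detecting binding. Scanned fluorescence was regression-normalized.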
# [2] = system: PPARg:RXRa IVT, anti-PPARg (NR concentration 270 nM, RXRa partner concentration 90 nM)
# Outline: as §1
# [3] = system: PPARg DBDmut:RXRa IVT, anti-PPARg (DBD mutation: PPARg1 K132A/R137A, NR concentration 270 nM, RXRa partner concentration 90 nM)
# Outline: as §1
# [4] = system: PPARg DBDmut IVT, anti-PPARg (DBD mutation: PPARg1 K132A/R137A, NR concentration 270 nM)
# Outline: as §1
# [5] = system: PPARg homodimer (NR concentration 180 nM)
# Outline: as §1
# [6] = system: PXR:RXRa (NR concentration 270 nM, RXRa partner concentration 90 nM)
# Outline: as §1
# [7] = system: PXR homodimer (NR concentration 270 nM)
# Outline: as §1
# [8] = system: RARa:RXR (NR concentration 270 nM, RXRa partner concentration 90 nM)
# Outline: as §1
# [9] = system: RARa homodimer (NR concentration 270 nM)
# Outline: as §1
# [10] = system: RARb:RXRa (NR concentration 270 nM, RXRa partner concentration 90 nM)
# Outline: as §1
# [11] = system: RARb homodimer (NR concentration 270 nM)
# Outline: as §1
# [12] = system: RARg:RXRa (NR concentration 270 nM, RXRa partner concentration 90 nM)
# Outline: as §1
# [13] = system: RARg homodimer (NR concentration 270 nM)
# Outline: as §1
# [14] = system: RXRa DBDmut IVT, anti-RXR (DBD mutation: RXRa K156A/R161A, NR concentration 90 nM)
# Outline: as §1
# [15] = system: RXRa homodimer (NR concentration 180 nM)
# Outline: as §1
# [16] = system: THRa:RXRa (NR concentration 90 nM, RXRa partner concentration 90 nM)
# Outline: as §1
# [17] = system: THRa homodimer (NR concentration 90 nM)
# Outline: as §1
# [18] = system: VDR homodimer (NR concentration 270 nM)
# Outline: as §1
Sequence,PBM binding z-score [1],PBM binding z-score [2],PBM binding z-score [3],PBM binding z-score [4],PBM binding z-score [5],PBM binding z-score [6],PBM binding z-score [7],PBM binding z-score [8],PBM binding z-score [9],PBM binding z-score [10],PBM binding z-score [11],PBM binding z-score [12],PBM binding z-score [13],PBM binding z-score [14],PBM binding z-score [15],PBM binding z-score [16],PBM binding z-score [17],PBM binding z-score [18]
TCATATAGGTGATACAGGTGAAAGTCGGCATCTA,4.78,4.31,1.81,1.2,1.4,0.783,0.342,0.978,1.22,0.996,1.08,0.874,0.742,1.16,1.34,0.983,0.0719,0.258
CATTACGGGTCACTGACAGGTTATAGCATTTGGA,4.59,5.02,2.13,1.77,2.69,3.95,0.249,4.95,1.33,4.05,3.58,5.97,4.78,2.24,5.7,3.2,0.716,1.4
GCTGCTAGGTCATCTGATGGTCAGCTAAAGCTCG,3.87,3.44,-0.368,-0.142,0.777,1.71,-0.679,2.64,-0.43,4.07,3.52,5.15,4.96,2,2.79,2.97,0.735,0.443
TCTTGTAGATCAGCAGGATAAGAAAGCTGGCCAA,1.55,0.124,0.2,-0.242,-1.15,-0.413,-0.584,-0.151,-0.239,-0.505,-0.798,-0.461,-0.47,0.379,-0.273,-0.557,-0.84,-0.775
ATATGTAGGTTACATCCGTGTCATTCAGGCTATG,7.68,7.5,2.03,4.51,1.36,0.878,0.202,0.935,0.528,1.28,1.2,1.59,1.21,1.02,1.08,1.4,0.344,0.511
CCGACTGGGGCATAAGATTACCATAAGCCAGCCC,3.26,1.75,-0.988,-1.17,0.089,-0.666,-0.41,-0.621,-0.486,0.112,-0.156,-0.0949,0.359,-0.222,-0.0512,-0.577,-0.917,-0.442
CGGCAAAGTTCAAGGTAACGTAACAGAAAGCAGC,0.813,1.56,-1.51,-0.284,2.12,4.05,2.11,3.29,0.805,5.04,3.52,5.32,6.01,4.49,4.62,2.79,0.581,2.71
CAAACTAGGTCAAGGTCAGAGTCGGTTTGTGCCA,8.39,8.85,4.94,5.19,4.13,4.13,1.18,4.4,2.46,5.06,4.8,5.32,6.42,2.33,4.6,4.29,3.28,2.79
ACTAGCAGGCCAAGGTTCACTCAAGATTAGTCCG,1.19,2.08,-0.0687,-0.0109,0.515,1.36,0.191,1.35,0.0605,1.62,1.66,1.53,1.15,1.75,1.58,1.31,0.0178,3.42
CGTCCAAGGTCATAGGTGGTCAGTGAAGACAGAT,2.96,3.73,0.259,-0.648,2.54,4.5,1.58,5,1.26,4.89,4.26,5.65,5.75,3.99,5.94,4.18,2.79,3.02
CAAACTACGTCAAGGTCAAAGTCGGTTTGTGCCA,0.822,1.93,0.681,0.932,2.33,4.63,2.94,4.28,0.409,4.04,4.2,4.46,4.3,2.66,4.77,3.96,3.63,4.35
GCTTGTAGAACAAGGTTAAGAAAGACTAAGCTAA,1.63,1.06,-0.311,-0.211,0.167,0.293,-0.338,0.612,-0.688,0.679,-0.00172,0.534,0.188,-0.0592,0.633,0.947,-0.592,-0.315
ATCGAAAGGTTGAGGTGAGTATAGAGAAAGGGAA,-0.0233,1.04,1.15,1.07,0.793,0.751,0.241,1.37,0.673,1.79,1.24,1.39,1.25,-0.21,1.16,2.38,1.27,0.34
CCTTACGGGTCACTGACAGGTTATAGCATTTGGA,3.49,3.75,0.989,0.078,3.59,3.81,-0.141,4.92,1.13,4.02,3.39,6.19,4.95,1.95,5.59,2.98,0.283,1.03
ATCGAAAGGTCGAGGTGAGTATAGAGAAAGGGAA,0.752,2.38,0.636,0.688,1.8,2.49,0.362,3.37,0.75,4.18,2.86,4.31,4.51,0.657,4.3,2.81,0.624,0.373
TCTATTAGTTGATTAGGGCAACCCAAACAGCGGA,1.83,1.56,1.32,1.89,0.811,0.65,0.299,0.776,1.44,0.917,0.891,0.877,0.646,1.04,0.612,0.77,0.499,0.49

Sequence,PBM binding z-score [1],PBM binding z-score [2],PBM binding z-score [3],PBM binding z-score [4],PBM binding z-score [5],PBM binding z-score [6],PBM binding z-score [7],PBM binding z-score [8],PBM binding z-score [9],PBM binding z-score [10],PBM binding z-score [11],PBM binding z-score [12],PBM binding z-score [13],PBM binding z-score [14],PBM binding z-score [15],PBM binding z-score [16],PBM binding z-score [17],PBM binding z-score [18]
CCTACTGGGCCATCAGGTCACTGATATCAACGTT,4.97,5.45,-0.0281,-0.141,0.904,1.44,0.0492,1.94,-0.142,2.33,2.82,2.28,2.5,-0.0787,1.54,3.34,3.44,0.813
TCATATGGGTAAAGGTGAAAGTCGAACGATATGA,3.36,3.75,1.24,0.532,0.852,0.764,-0.418,1.66,0.221,1.79,1.36,1.41,0.964,0.352,2.08,1.24,-0.573,-0.341
AGAACGAGGGCAATCAGTTGATAGCACGGGTGGC,3.4,3.01,0.487,-0.148,-0.207,1.03,1.55,0.384,-0.0136,2.09,1.08,1.25,1.74,1.89,0.909,1.04,0.0484,1.61
CGAACTAGGTCATTGACAGGACAGTGATTAGTAA,8.18,8.17,4.22,2.86,1.7,1.91,0.608,2.36,0.564,3.62,2.83,4.5,4.52,2.49,2.47,2.9,1.05,1.52
AGAATGCGGTTATACGTAGATCAGGGAAGAAAGT,-0.0715,-0.172,-0.724,-0.259,-0.759,-0.417,-0.318,-0.261,-0.54,-0.164,-0.25,0.0152,-0.0583,-0.501,0.067,-0.31,-0.634,-0.661
CCTGCTTGGTCAATGGTCAGCTAAAGCAGCTCGC,0.434,-0.107,-1.05,-0.884,0.138,-0.296,-0.881,0.00711,-0.943,1.01,0.507,-0.324,0.0947,0.0969,-0.389,-0.501,-0.238,-0.585
CCTAGTTGGTGAGGAGGTCACACACCGGATATGA,0.486,2.56,0.735,0.147,3.46,3.86,1.61,4.11,1.97,3.1,3.83,4.09,3.23,0.474,3.91,3.34,2.03,2.53
CTACCAAGGTGAACAAGGTCGTTGTTTACTATTC,2.55,2.57,0.468,0.107,0.724,2.78,1.16,2.27,-0.486,2,1.97,1.78,1.27,1.63,1.9,3.23,1.76,2.16
AGAATGAGGTTACCAAAGATCAGGGTAACGCTTG,4.2,3.74,1.58,0.777,1.01,1.83,-0.213,2.59,-0.485,2.2,1.37,2.15,1.95,1.3,3.07,3.1,1.43,0.478
TCATACAGGTAAACAGGTGAAAGTCCGTAAGTTA,3.22,2.7,0.361,1.11,1.16,1.03,0.792,1.42,1.16,0.895,1.16,0.793,0.447,1.62,1.12,1.05,0.697,0.33
GTACCAAGGTGAACAGGTCGTTGATGAGTAGGCG,1.79,3,-0.0563,-0.667,0.811,0.437,-0.13,1.38,-0.00415,2.09,1.76,1.95,1.02,-0.221,1.67,2.22,0.534,0.0817
CCTGCTAGGTCATGGTCAGCTAATCTACAGTATG,4.5,4.22,0.0201,0.284,0.79,1.41,0.115,2.34,0.369,3.95,3.24,4.01,4.52,1.9,2.92,3.06,1.39,0.473
TTACCAAGGTGAAGATCGTTGATCCCTCTGTAGA,1.37,1.92,0.401,0.0725,0.177,0.123,-0.895,0.533,-0.66,1.26,0.271,0.271,0.232,-0.349,0.567,1.58,0.0556,-0.499
CAACCTAGGTCAAGAGGTCAAAGTCCGCTTCCCG,4.75,5.45,0.0311,-0.16,5.72,6.26,2.37,7.74,2.15,5.42,5.47,8.21,7.78,3.12,8.82,4.18,2.41,4.38
TCTATTAGTTGAATAGGGCAACCGAAACAGCGGA,2.01,1.19,0.574,0.929,0.658,0.411,0.0472,0.67,0.29,1.13,0.977,0.99,0.765,0.685,0.759,0.247,-0.423,-0.139
